Compound activity from PubChem BioAssay.
Hits are enriched below; roughly 5.7% of the tested compounds scored in any of these assays.
L3MBTL1 inh: L3MBTL1 (human) inhibition. AlphaScreen L3MBTL1–H3K9me1 peptide binding. Potency, µM (series often up to 57.1 µM), without a hit: top-dose activity, negative = inhibition, usual class: inhibitors. 0.66% of 230,000 active. AID 485360; also: potency is read from the fitted curve at half-maximal effect; % is scaled to controls: 0 for no effect and ±100 for the full control effect; nearly all actives have a fitted effect of over 60% in size
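AlphaScreen proximity signal between nickel-chelate acceptor and streptavidin donor beads (final 10 ug/mL) reports binding of 50 nM L3MBTL1 to 75 nM biotin-H3 K9me1 peptide; complex incubated with compounds 30 min at room temperature; cefsulodin titration as control.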
BAZ2B block: blocks human BAZ2B. AlphaScreen BAZ2B-H3K14Ac peptide displacement. Potency, µM (highest dose often 114 µM), without a hit: top-dose activity change, negative = inhibition, hits mostly inhibitors. 4.4% of 360,000 active; also: potency is read from the fitted curve at half-maximal effect; % is scaled to controls: 0 for no effect and ±100 for the full control effect; nearly all actives have a fitted effect of over 60% in size
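Multi-concentration screen (max 110 uM) measuring displacement of acetylated histone H3 peptide from BAZ2B by AlphaScreen, using 50 nM protein, 50 nM peptide and 10 ug/mL streptavidin donor plus Ni-chelate acceptor beads.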
KDM4E inh: JMJD2E (human) inhibition; Potency, µM (series often up to 57.1 µM), for inactives: at the top dose activity change, negative = inhibition, actives largely listed as inhibitors; 1.6% of 230,000 active; AID 2147; JMJD2E catalytic domain, FDH-coupled NADH fluorescence (FDH is formaldehyde dehydrogenase); active = well fitted inhibition curve with a large enough effect, not every such curve was filed as active; inconclusive = small, poorly fitted or top-dose-only effect, or another doubt; inactive = no such curve, though single readings can be large or run the other way;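 also: potency is read from the fitted curve at half-maximal effect; 0% = wells with enzyme and -100% = buffer wells without enzyme; nearly all actives have a fitted effect of over 50% in size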
HP1b chromo inh: inhibitors of HP1-beta chromodomain binding to methylated histone tails. P83916. AlphaScreen HP1-beta / biotin-H3K9me3 peptide binding. Potency, µM (doses to about 114 µM), for inactives: top-dose activity change, negative = inhibition, actives largely listed as inhibitors. 0.56% of 390,000 active. AID 540317; also: potency is read from the fitted curve at half-maximal effect; nearly all actives have a fitted effect of over 70% in size
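HP1-beta protein (50 nM final) preincubated 30 min at room temperature with biotinylated H3(1-18)K9me3 peptide (50 nM) in PBS pH 7.4, 0.01% Tween-20, then compound added for 30 min. AlphaScreen streptavidin donor/nickel chelate acceptor beads (10 ug/mL final), 30 min dark, luminescence read.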
JMJD2A Tudor: inhibitors of human JMJD2A Tudor domain; AlphaScreen JMJD2A-Tudor / H3K4me3 peptide binding; Potency, µM (series often up to 114 µM), without a hit: at the top dose activity change, negative = inhibition, hits mostly inhibitors; 4.4% of 390,000 active; AID 504339; also: potency is read from the fitted curve at half-maximal effect; % is scaled to controls: 0 for no effect and ±100 for the full control effect; nearly all actives have a fitted effect of over 50% in size
PI5P4K alpha inh: blocks human PI5P4K alpha kinase activity. P48426. PI5P4Kalpha enzyme, ADP-Glo luminescence, 60 min; active compounds read low. max response, %. 1.2% of 330,000 active; active = max response of -50% or lower; inconclusive = between -30% and -50%; inactive = -30% or higher; also: value at the top dose of about 77 µM; % is scaled to controls: 0 for no effect and ±100 for the full control effect
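qHTS, 1536-well: enzyme/substrate mix, compound by pin tool, 5 microM ATP final; RT 60 min; ADP-Glo reagents 1 (45 min) then 2 (30 min); luminescence.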
Active calls of the source: *; [ ] = remark or other dose. Unless noted, calls follow the shape of the dose curve; as a rule, active = well fitted inhibition curve with a large enough effect; inconclusive = small, poorly fitted or top-dose-only effect; inactive = no such curve, though single readings can be large or run the other way.

For CCN(C(=O)Cn1c(C(=O)OC)cc2sccc21)c1cccc(C)c1 the results were BAZ2B block -3%, HP1b chromo inh 17% and JMJD2A Tudor -18%.
COc1cccc(/C=C/C(=O)OCC(=O)NCCC2=CCCCC2)c1 was read as L3MBTL1 inh -4%[2.29 µM], BAZ2B block -29%, KDM4E inh -2%, HP1b chromo inh 21%, JMJD2A Tudor 8.9µM* and PI5P4K alpha inh -65*.
Screening Nc1nc(N)c(N=Nc2ccc(Cl)cc2)c(=O)[nH]1 returned L3MBTL1 inh -35%, BAZ2B block -7%, KDM4E inh -1%, HP1b chromo inh 8%, JMJD2A Tudor -27% and PI5P4K alpha inh -77*.
`C/C=C/C(=O)Nc1cccc(C2=NOC3(C2)C[C@H](C(N)=O)N(C(=O)/C=C/C)C3)c1` (stereo partly specified) gave BAZ2B block 0%, KDM4E inh 1%, HP1b chromo inh 23%, JMJD2A Tudor -15% and PI5P4K alpha inh 0.
`CCc1ccccc1NC(=O)C1CCCN(C(=O)c2cnn(-c3ccccc3)c2-n2cccc2)C1` (stereo unspecified) gave BAZ2B block -14%, HP1b chromo inh 13% and JMJD2A Tudor -13%.
`COc1ccc(C(=O)/C=C/c2cccc(OCc3ccccc3)c2)cc1CSCC(=O)O` gave BAZ2B block 45µM*, HP1b chromo inh -31%, JMJD2A Tudor 50µM* and PI5P4K alpha inh -14.
C=CCn1c(-c2cccn(Cc3ccccc3)c2=O)n[nH]c1=S was read as L3MBTL1 inh -8%, BAZ2B block -6%, KDM4E inh -18%, HP1b chromo inh 46%, JMJD2A Tudor 28µM* and PI5P4K alpha inh -4.
For O=C(O)c1cccc(NC(=O)c2ccc(N3C(=O)c4ccc(C(=O)Nc5cccc(C(=O)O)c5)cc4C3=O)cc2)c1 the results were BAZ2B block -12%, HP1b chromo inh 30%, JMJD2A Tudor -15% and PI5P4K alpha inh -51*.
O=S1(=O)N=C(OCc2ccccc2)c2ccccc21 was read as JMJD2A Tudor -19%.
For CC(/C=N/NC(=O)c1nnn(-c2nonc2N)c1CN1CCCCC1)=C\c1ccccc1 the results were BAZ2B block -17%, HP1b chromo inh 27%, JMJD2A Tudor -15% and PI5P4K alpha inh 7.
`Cc1cccc(-c2n[nH]c(=S)n2C)c1` gave L3MBTL1 inh 17%, BAZ2B block -2%, KDM4E inh -13%, HP1b chromo inh inconclusive, JMJD2A Tudor 4.5µM* and PI5P4K alpha inh -10.
Screening COc1ccc(/C=N/NS(=O)(=O)c2ccc(C)cc2)cc1OC(=O)c1ccccc1 returned BAZ2B block 79µM*, KDM4E inh 1%, HP1b chromo inh 5%, JMJD2A Tudor -32% and PI5P4K alpha inh -3.
CCOC(=O)C1=C(CN2CCCCC2)NC(=O)NC1c1ccc(C)cc1 (stereo unspecified) was read as HP1b chromo inh 9% and JMJD2A Tudor -17%.
Screening C/C(=N\Nc1ccc(F)cc1)c1ccc(N2CCOCC2)c(F)c1 returned BAZ2B block -19%, HP1b chromo inh 32%, JMJD2A Tudor -25% and PI5P4K alpha inh 3.
Screening O=C(Nc1ccc(N2CCC(N3CCCCC3)CC2)c(C(=O)O)c1)c1ccc(Br)cc1 returned BAZ2B block 79µM*, HP1b chromo inh 14% and JMJD2A Tudor inconclusive.
For Cc1ccc(CNC(=O)CCS(=O)(=O)c2ccc(Br)cc2)cc1 the results were BAZ2B block inconclusive, KDM4E inh 11µM*, HP1b chromo inh 7.1µM*, JMJD2A Tudor 18µM* and PI5P4K alpha inh -1.
Screening COc1ccc(C(=O)CSc2nnc3n2CCCN3C(=O)Nc2ccccc2)cc1 returned L3MBTL1 inh 1%, BAZ2B block -11%, KDM4E inh 6%, HP1b chromo inh 11%, JMJD2A Tudor -21% and PI5P4K alpha inh 6.
Screening Cc1cc2nc(/C(C#N)=C\c3ccc(-c4ccccc4C(=O)O)o3)[nH]c2cc1C returned L3MBTL1 inh -4%, BAZ2B block inconclusive, HP1b chromo inh 4%, JMJD2A Tudor -16% and PI5P4K alpha inh -27.
`COc1ccc(NC(=O)c2oc3ccccc3c2NC(=O)C2CCCCC2)c(OC)c1` gave BAZ2B block -4%, HP1b chromo inh 36% and JMJD2A Tudor -12%.
For O=C(OCC#CCSc1nnc(-c2cccc3ccccc23)o1)c1sc(Cl)c(Cl)c1Cl the results were JMJD2A Tudor 5%.
CNC(=O)c1nc[nH]c1C(=O)NC was read as BAZ2B block inconclusive, KDM4E inh 1%, HP1b chromo inh -2%, JMJD2A Tudor 28µM* and PI5P4K alpha inh -6.
COc1ccc(CCNC(=O)c2nn(C)c3c2CS(=O)(=O)c2ccccc2-3)c(OC)c1 was read as BAZ2B block 50µM*, HP1b chromo inh 54%, JMJD2A Tudor -23% and PI5P4K alpha inh 1.
Screening CCCCn1c(SCC(=O)Nc2cccc(OC)c2)nc2ccsc2c1=O returned BAZ2B block 3%, HP1b chromo inh 90% and JMJD2A Tudor 1%.
Cc1ccc(-c2n[nH]c(=S)n2/N=C/c2c(C)[nH]n(-c3ccccc3)c2=O)cc1 was read as KDM4E inh inconclusive, HP1b chromo inh 13%, JMJD2A Tudor inconclusive and PI5P4K alpha inh -58*.
Screening Cc1c(C(O)CN2CCN(Cc3ccc4c(c3)OCO4)CC2)c2ccccc2n1C (stereo unspecified) returned BAZ2B block inconclusive, KDM4E inh inconclusive, HP1b chromo inh -38% and JMJD2A Tudor 56µM*.
For COc1ccc(N2CC(C(=O)Nc3ccc(NC(C)=O)cc3)CC2=O)cc1 (stereo unspecified) the results were BAZ2B block 5%, HP1b chromo inh 27% and JMJD2A Tudor -19%.
Cc1cc(Cl)ccc1-n1c(CCC(=O)O)ccc1-c1cccs1 was read as BAZ2B block 45µM*, HP1b chromo inh -14% and JMJD2A Tudor inconclusive.
Screening CCn1cc(S(=O)(=O)c2cccc(C)c2)c(=O)c2cc(F)c(N3CCCC(C)C3)cc21 (stereo unspecified) returned BAZ2B block 5%, HP1b chromo inh 28% and JMJD2A Tudor -11%.
For COc1ccc(OC)c(NC(=O)c2c(C)oc3ncnc(N4CCOCC4)c23)c1 the results were BAZ2B block -14%[57.1 µM], HP1b chromo inh 19% and JMJD2A Tudor -19%.
